# Measurements: PubChem BioAssay
# Unmarked numbers belong to inactive results. The list shows a part of the results. Active and inactive are the calls of the source. Cut-off read from the data, not from the text of the source, unless noted: active = inhibition above about 25%; inactive = the rest.
# Tests used:
# [1] = growth loss of phage-infected E. coli expressing H. pylori AddAB, confirmation, AddAB inhibitor project, absorbance, E. coli V3065, T4 phage, triplicate (AID 488942;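 active = mean inhibition above a set limit taken from the earlier primary screen, cut at about 13% in these data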;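 note: higher means less bacterial growth since AddAB block lets phage replicate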); details: OD, at 11.9 µM, stronger effect = higher value, T4 phage with gene 2 nonsense mutations
# [2] = growth loss of RecBCD+ E. coli with mutant T4 phage, counter-screen for AddAB inhibitor project, absorbance, V66 E. coli (AID 488955;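 active = mean inhibition above the mean of solvent-only control wells plus 3 SD, cut at about 4% in these data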;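 note: optical density read after an 18 h incubation at 37 °C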); details: OD growth, at 11.9 µM, stronger effect = higher value
# [3] = bacterial viability inhibition counter-screen, confirmation, counter-screen for AddAB inhibitor project, absorbance (AID 488956); details: absorbance (AddAB counterscreen), at 11.9 µM, stronger effect = higher value
# [4] = molecular target: Nuclear receptor coactivator 3 (Homo sapiens) (UniProt Q9Y6Q9); assay: SRC3 coactivator transcriptional activity inhibitors, confirmation, cell-based, luminescence, quadruplicate (AID 588792;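 active = mean inhibition over 43.08%, the solvent-only control mean plus 3 SD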;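 note: 0% = DMSO treated cells and 100% = gossypol at 36 µM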); details: HEK293 GAL4-SRC3 luciferase reporter, at 3.6 µM, stronger effect = higher value
# Chain of Nuclear receptor coactivator 3 (Homo sapiens) (Q9Y6Q9 whole entry, looked up, the tested form may be a part): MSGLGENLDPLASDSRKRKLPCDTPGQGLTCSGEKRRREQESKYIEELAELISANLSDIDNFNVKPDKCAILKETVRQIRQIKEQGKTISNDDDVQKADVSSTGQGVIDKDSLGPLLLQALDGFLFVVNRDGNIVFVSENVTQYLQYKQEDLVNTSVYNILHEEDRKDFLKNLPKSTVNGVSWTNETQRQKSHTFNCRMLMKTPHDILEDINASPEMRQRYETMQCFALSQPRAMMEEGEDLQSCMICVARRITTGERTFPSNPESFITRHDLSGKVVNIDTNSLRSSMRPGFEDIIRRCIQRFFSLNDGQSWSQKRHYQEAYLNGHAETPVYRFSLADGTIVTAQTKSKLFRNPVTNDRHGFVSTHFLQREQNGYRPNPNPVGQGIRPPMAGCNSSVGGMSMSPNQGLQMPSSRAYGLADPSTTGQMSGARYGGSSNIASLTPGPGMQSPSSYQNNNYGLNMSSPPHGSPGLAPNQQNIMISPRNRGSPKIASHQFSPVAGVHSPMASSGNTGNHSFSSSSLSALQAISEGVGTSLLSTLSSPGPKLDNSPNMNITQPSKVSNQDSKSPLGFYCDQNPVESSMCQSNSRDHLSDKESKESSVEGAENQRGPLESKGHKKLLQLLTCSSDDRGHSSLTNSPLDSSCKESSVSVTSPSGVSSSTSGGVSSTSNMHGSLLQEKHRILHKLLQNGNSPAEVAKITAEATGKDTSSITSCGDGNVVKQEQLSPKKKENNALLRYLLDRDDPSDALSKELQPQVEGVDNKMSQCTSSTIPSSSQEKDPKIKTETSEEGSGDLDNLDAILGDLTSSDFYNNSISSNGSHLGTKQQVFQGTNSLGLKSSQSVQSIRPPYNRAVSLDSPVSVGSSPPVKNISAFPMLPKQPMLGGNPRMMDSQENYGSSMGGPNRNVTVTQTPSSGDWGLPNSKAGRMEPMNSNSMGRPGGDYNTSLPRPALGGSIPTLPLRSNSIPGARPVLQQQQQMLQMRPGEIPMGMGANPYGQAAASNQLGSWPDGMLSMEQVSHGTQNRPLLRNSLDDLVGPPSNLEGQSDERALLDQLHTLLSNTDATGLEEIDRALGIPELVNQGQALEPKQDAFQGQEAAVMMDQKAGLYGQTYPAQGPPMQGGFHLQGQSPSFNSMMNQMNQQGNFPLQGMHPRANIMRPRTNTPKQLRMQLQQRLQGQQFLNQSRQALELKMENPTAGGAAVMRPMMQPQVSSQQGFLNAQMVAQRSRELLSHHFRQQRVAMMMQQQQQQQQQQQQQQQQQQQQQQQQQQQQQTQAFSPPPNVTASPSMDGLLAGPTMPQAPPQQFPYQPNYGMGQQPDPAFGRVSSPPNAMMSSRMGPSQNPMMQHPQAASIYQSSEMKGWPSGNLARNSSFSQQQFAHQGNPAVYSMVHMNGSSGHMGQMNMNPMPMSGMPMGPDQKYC
# [5] = test system: transactivating tegument protein VP16 (Human herpesvirus 1), Gal4-VP16 luciferase reporter; assay: VP16 transactivation inhibitors, counter-screen for SRC3 inhibitor project, cell-based, luminescence, high throughput (AID 588794; in the data active = inhibition above about 30%); details: mammalian cells, VP16-driven luciferase reporter luminescence; at 3.6 µM; stronger effect = higher value
# [6] = molecular target: Nuclear receptor coactivator 1 (Homo sapiens) (UniProt Q15788); assay: SRC1 coactivator transcriptional activity inhibitors, confirmation, cell-based, luminescence, quadruplicate (AID 588820;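 active = mean inhibition above 46.68%, the untreated control wells mean plus 3 SD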;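 note: 0% = DMSO wells and 100% = gossypol 36 µM treated wells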); details: HEK293 GAL4-SRC1 luciferase reporter, at 3.6 µM, stronger effect = higher value
# Chain of Nuclear receptor coactivator 1 (Homo sapiens) (Q15788 whole entry, looked up, the tested form may be a part): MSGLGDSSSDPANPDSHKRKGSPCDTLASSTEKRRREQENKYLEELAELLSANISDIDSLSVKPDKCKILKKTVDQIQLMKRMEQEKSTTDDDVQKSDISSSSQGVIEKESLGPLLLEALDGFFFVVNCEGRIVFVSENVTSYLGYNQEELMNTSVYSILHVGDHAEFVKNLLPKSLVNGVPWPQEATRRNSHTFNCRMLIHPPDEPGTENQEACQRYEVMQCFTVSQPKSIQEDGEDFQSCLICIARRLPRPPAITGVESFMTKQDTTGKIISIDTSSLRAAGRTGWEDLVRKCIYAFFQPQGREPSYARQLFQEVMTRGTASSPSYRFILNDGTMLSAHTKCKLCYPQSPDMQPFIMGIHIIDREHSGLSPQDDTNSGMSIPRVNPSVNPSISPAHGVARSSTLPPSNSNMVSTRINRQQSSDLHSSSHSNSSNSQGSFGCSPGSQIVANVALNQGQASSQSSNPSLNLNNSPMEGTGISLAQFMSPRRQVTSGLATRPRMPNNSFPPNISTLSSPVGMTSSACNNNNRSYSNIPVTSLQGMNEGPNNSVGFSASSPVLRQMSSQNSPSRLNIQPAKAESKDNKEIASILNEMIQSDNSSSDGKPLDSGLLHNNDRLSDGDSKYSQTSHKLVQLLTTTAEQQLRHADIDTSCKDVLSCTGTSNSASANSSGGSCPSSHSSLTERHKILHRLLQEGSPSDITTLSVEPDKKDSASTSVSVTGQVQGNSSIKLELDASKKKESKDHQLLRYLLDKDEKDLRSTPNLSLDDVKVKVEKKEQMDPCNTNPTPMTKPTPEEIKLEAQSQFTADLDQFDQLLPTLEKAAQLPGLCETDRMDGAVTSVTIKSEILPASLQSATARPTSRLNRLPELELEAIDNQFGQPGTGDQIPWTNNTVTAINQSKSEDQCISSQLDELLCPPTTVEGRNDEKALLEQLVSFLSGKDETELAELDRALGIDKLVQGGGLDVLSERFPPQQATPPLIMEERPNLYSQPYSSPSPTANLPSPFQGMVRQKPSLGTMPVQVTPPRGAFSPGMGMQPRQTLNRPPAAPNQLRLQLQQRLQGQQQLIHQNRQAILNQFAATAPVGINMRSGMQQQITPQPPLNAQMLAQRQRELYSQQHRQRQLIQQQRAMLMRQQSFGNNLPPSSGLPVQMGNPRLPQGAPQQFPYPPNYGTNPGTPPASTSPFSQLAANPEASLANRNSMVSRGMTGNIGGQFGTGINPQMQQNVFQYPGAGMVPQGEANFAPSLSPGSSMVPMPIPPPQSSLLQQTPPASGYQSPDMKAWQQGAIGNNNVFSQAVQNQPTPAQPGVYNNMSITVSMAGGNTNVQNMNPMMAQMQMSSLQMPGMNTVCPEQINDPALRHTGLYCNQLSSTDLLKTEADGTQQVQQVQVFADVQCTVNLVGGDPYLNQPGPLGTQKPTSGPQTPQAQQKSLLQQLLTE
# [7] = VP16 transactivation inhibitors, counter-screen for SRC1 inhibitor project, cell-based, luminescence, high throughput (AID 588824); details: cell-based VP16 transactivation luciferase luminescence; at 3.6 µM; stronger effect = higher value
# [8] = growth loss of phage-infected RecBCD+ E. coli, confirmation, RecBCD inhibitor project, absorbance, E. coli V66, T4 gene 2 phage (AID 651982;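 active = mean inhibition over triplicates exceeding the hit threshold derived in the original primary screen, cut at about 11% in these data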); details: E. coli V66 + T4 2- phage, growth OD; at 11.9 µM; stronger effect = higher value
# [9] = E. coli viability inhibition, counter-screen for RecBCD inhibitor project, absorbance, high throughput (AID 651983; in the data active = inhibition above about 20%;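 note: E. coli strain V66 grown with compound alone and no phage infection; 0% = bacteria with DMSO vehicle only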); details: absorbance (OD) growth, at 11.9 µM, stronger effect = higher value
# [10] = growth loss of phage-infected AddAB-carrying E. coli, confirmation, counter-screen for RecBCD inhibitor project, absorbance, E. coli V3065, T4 phage (AID 651984;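 active = mean inhibition above the solvent-only control wells' mean plus 3 SD, cut at about 22% in these data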;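 note: higher means less bacterial growth from phage killing when AddAB is blocked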); details: E. coli expressing H. pylori AddAB + T4 phage, OD growth; at 11.9 µM; stronger effect = higher value; gene 2 mutant T4, recBCD-deleted host
# [11] = molecular target: Serine protease HTRA1 (Homo sapiens) (UniProt Q92743); assay: HTRA1 protease inhibitors, retest, confirmation, biochemical, fluorescence polarization (AID 540248;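 active = mean inhibition over three repeats above a set limit taken from the earlier primary screen, cut at about 37% in these data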;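 note: 0% = HTRA1 with DMSO and 100% = wells lacking HTRA1; inhibitors block probe binding so polarization drops and inhibition rises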); details: recombinant HTRA1, FP-rhodamine activity-based probe, at 5.96 µM, stronger effect = higher value
structure (smiles),measurement,setting,value
Nc1nonc1-n1nnc(C(=O)N/N=C/c2cc(Br)ccc2O)c1CSC1=NCCS1,inhibition,[1],14.2% (active)
same,inhibition,[2],16% (active)
same,inhibition,[3],9.73%
same,inhibition,[4],42.7%
same,inhibition,[5],34.5% (active)
same,inhibition,[6],41%
same,inhibition,[7],33.4% (active)
same,inhibition,[8],6.91%
same,inhibition,[9],9.92%
same,inhibition,[10],10.8%
Cc1cn(C2C=CC(CO)O2)c(=O)[nH]c1=O (stereo not given),inhibition,[1],83.8% (active)
same,inhibition,[2],6.53% (active)
same,inhibition,[3],42.2% (active)
same,inhibition,[8],14.1% (active)
same,inhibition,[9],8.16%
same,inhibition,[10],54.6% (active)
O=C(CN1CCN(S(=O)(=O)c2cc(Cl)ccc2Cl)CC1)c1ccc(O)c(O)c1,inhibition,[11],45.3% (active)
Oc1c(CN2CCCC2)cc(COCc2ccccc2)c2cccnc12,inhibition,[11],80% (active)
CC[C@H]1OC(=O)[C@H](C)[C@@H](O[C@H]2C[C@@](C)(OC)[C@@H](O)[C@H](C)O2)[C@H](C)[C@@H](O[C@@H]2O[C@H](C)C[C@H](N(C)C)[C@H]2O)[C@](C)(O)C[C@@H](C)[C@@H]2N[C@@H](COCCOC)O[C@H]([C@H]2C)[C@]1(C)O,inhibition,[1],62.5% (active)
same,inhibition,[2],41% (active)
same,inhibition,[3],37.2% (active)
same,inhibition,[8],33.9% (active)
same,inhibition,[9],34.4% (active)
same,inhibition,[10],42.6% (active)
O=C(OCC(=O)c1cccs1)c1ccc([N+](=O)[O-])o1,inhibition,[1],73.1% (active)
same,inhibition,[2],1.72%
same,inhibition,[3],6.32%
C/[N+]([O-])=C\c1ccc([N+](=O)[O-])o1,inhibition,[1],101% (active)
same,inhibition,[2],42.8% (active)
same,inhibition,[3],99.3% (active)
